Data as given in publication PMC4336329 (PLoS ONE, 2015).
In all, about 310,000 compounds went through this assay and about 2,200 (0.71%) showed an effect of 50% or more. Effects have a minus sign here. This excerpt belongs to a sample that is enriched for strong results.

Biological target: human ether-à-go-go-related gene (hERG) potassium channel (human, UniProt Q12809)
Test: primary screen, population patch clamp on CHO cells stably expressing hERG; higher = less effect of the substance

human ether-à-go-go-related gene (hERG) potassium channel, sequence (Q12809 whole entry, looked up): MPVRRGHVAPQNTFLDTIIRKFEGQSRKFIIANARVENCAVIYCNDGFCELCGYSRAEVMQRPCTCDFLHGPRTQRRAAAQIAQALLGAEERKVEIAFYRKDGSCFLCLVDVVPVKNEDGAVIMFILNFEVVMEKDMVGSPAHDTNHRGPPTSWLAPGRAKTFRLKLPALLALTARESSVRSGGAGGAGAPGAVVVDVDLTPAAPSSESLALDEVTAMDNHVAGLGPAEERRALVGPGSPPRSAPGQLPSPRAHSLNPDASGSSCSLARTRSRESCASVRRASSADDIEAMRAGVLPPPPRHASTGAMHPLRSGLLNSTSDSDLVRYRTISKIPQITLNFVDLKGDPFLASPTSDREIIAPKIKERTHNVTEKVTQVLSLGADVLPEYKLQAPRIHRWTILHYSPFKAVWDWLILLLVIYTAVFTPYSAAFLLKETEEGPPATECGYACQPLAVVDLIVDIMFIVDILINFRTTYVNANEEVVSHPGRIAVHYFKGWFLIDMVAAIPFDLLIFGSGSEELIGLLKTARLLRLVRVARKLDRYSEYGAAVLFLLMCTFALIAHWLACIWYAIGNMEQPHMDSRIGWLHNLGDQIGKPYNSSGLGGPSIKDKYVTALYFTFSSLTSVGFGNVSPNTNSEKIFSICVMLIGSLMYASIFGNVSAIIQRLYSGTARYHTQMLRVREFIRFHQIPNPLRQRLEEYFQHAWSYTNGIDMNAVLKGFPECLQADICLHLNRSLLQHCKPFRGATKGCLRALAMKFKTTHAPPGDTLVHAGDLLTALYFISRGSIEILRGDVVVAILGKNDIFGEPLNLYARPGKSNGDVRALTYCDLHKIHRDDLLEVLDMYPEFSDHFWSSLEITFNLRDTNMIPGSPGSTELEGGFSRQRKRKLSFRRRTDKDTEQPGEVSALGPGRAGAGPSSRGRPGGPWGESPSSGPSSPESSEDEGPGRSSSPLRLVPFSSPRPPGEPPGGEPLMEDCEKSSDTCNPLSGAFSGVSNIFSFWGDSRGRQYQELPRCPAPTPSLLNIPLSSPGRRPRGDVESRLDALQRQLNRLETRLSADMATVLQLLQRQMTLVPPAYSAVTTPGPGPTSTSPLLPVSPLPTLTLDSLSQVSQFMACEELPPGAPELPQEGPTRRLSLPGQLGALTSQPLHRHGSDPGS

| SMILES | hERG current change (%, negative = inhibition) at 1uM |
| --- | --- |
| CC(=O)Nc1ccc(CN(C)CC2CCCN(CCc3cccc(C(F)(F)F)c3)C2)cc1 (stereo not drawn) | -18.4% |
| COc1ccc(N2C(=O)/C(=C\c3ccco3)N=C2SCC(=O)N(C(C)C)C(C)C)cc1Cl | 20.1% |
| CC[n+]1c(/C=C/c2ccc(OC)c(OC)c2)ccc2ccccc21.[I-] | 13.8% |
| c1ccc(CN2C3=NCCN3c3ccccc32)cc1 | 2.38% |
| COc1ccccc1OCCCC(=O)NC(C)c1ccccc1 (stereo not drawn) | 8% |
| COc1ccccc1NC(=O)CSc1nnnn1C | 16.4% |
| O=C(CN1CCN(c2ccc([N+](=O)[O-])cc2)CC1)Nc1nccs1 | -29.3% |
| COc1ccc(CCC(=O)Nc2nc3ccccc3[nH]2)cc1 | 5.78% |
| O=C(NC1CC2CCCC(C1)N2Cc1cccs1)N1CCOCC1 (stereo not drawn) | 3.19% |
| O=C(OCC(=O)N1CCN(C(=O)c2ccco2)CC1)c1cncc(Br)c1 | 6.76% |
| CCOC(=O)N1CCC(NC(=O)C2CCCN(Cc3nc(-c4cccc(C)c4)oc3C)C2)CC1 (stereo not drawn) | -24.2% |
| O=C(OCc1ccc(F)cc1)c1cc(S(=O)(=O)N2CCCCC2)ccc1N1CCOCC1 | 4.59% |
| O=C1N(c2ccc(Cl)cc2)C(c2cccnc2)N2CCCN12 (stereo not drawn) | 6.95% |
| CCN(Cc1ccccc1)C(=O)C1CCN(C/C(C)=C/c2ccccc2)CC1.O=C(O)C(=O)O | -31% |
| COc1cccc(-c2nc(CS(=O)(=O)CC(=O)NCCCN3CCOCC3)c(C)o2)c1 | 10.9% |
| CCOC(=O)CSc1nc2sc(C(=O)O)c(C)c2c(=O)[nH]1 | 9.03% |
| O=C(c1ccco1)N1CCN(Cc2ccc(Cl)cc2)CC1 | 7.26% |
| CCOC(=O)C1(CCOc2ccccc2)CCN(Cc2cc(OC)cc(OC)c2)CC1 | -61.5% |
| COc1ccc2c(c1)sc(N)[n+]2Cc1cc(C)cc2cccnc12.[Br-] | -26.5% |
| CCN(CC)S(=O)(=O)c1ccc(C)c(NC(=O)CNCCN(C(C)C)C(C)C)c1.O=C(O)C(=O)O | -66.5% |
| OC(COc1ccccc1)Cn1c2ccccc2c2ccccc21 (stereo not drawn) | 8.25% |

| SMILES | hERG current change (%, negative = inhibition) at 1uM |
| --- | --- |
| CC(C)(C)NCc1cc2ccccc2[nH]c1=O | 8.1% |
| Cc1c(C(=O)OCC(=O)N2c3ccccc3CC2C)oc2ccccc12 (stereo not drawn) | 14.6% |
| CCCCCCCCCCOC(=O)Cn1c(COc2ccc(C)cc2)[n+](C)c2ccccc21.[Cl-] | -56.5% |
| CC[n+]1c(/C=C/N(C)c2ccccc2)oc2ccccc21.O=S(=O)([O-])CCO | 12% |
| COc1cccc(CNC(=O)C2CCN(S(=O)(=O)c3ccc4c(c3)CCC(=O)N4)CC2)c1 | 17.5% |
| OCC1(CC2CCCCO2)CCN(C/C=C/c2ccccc2)CC1 (stereo not drawn) | -2.99% |
| COC(=O)c1ccsc1NC(=O)CN1CCN(Cc2ccc3c(c2)OCO3)CC1 | -59.7% |
| CN(CC1CCCN(CCc2ccc(Cl)cc2)C1)C(=O)c1ccco1 (stereo not drawn) | 11.1% |
| N#Cc1ccc(-c2ccc(OCC(O)CN3CCCCC3)cc2)cc1 (stereo not drawn) | -52.1% |
| N#Cc1ccc(S(=O)(=O)NCC(=O)OCC(=O)NCCc2ccccc2)cc1 | 14.7% |
| COc1ccc(C(C(O)C(=O)c2c[nH]c3ccccc23)N2CCN(c3ccccc3)CC2)cc1 (stereo not drawn) | 4.75% |
| CN(CC(=O)Nc1ccccc1Cl)C(=O)COC(=O)/C=C/c1ccc(C(F)(F)F)cc1 | 16.2% |
| COc1ccc(C[C@H]2CN3C(=NC[C@@H]3Cc3ccc(O)cc3)N2C[C@H](C)NC(=O)CCC2CCCCC2)cc1 | -14.9% |
| CCn1c(=N)n(CC(O)c2ccco2)c2ccccc21.Cl (stereo not drawn) | -7.63% |
| Nc1nc(SCCC(F)=C(F)F)n[nH]1 | 4.82% |
| COc1ccc(C(=O)CSc2nc(-c3ccccn3)nc(C)c2Cl)cc1 | 13% |
| Cc1ccc2nc(C)c3c(c2c1)N(c1ccccc1)CC3 | -70% |
| O=c1[nH]ncn1-c1ccccc1C(F)(F)F | 10.3% |
| CC(=O)c1ccc(-n2c(-c3cc(-c4ccsc4)n[nH]3)n[nH]c2=S)cc1 | 7.9% |
| Cc1cccc(OCC(=O)N2CCN(C(=O)c3ccc([N+](=O)[O-])cc3)CC2)c1 | -38.8% |
| O=C(CSc1nnc(-c2ccc(Cl)cc2)n1Cc1ccco1)NCc1ccc2c(c1)OCO2 | -51.6% |

| SMILES | hERG current change (%, negative = inhibition) at 1uM |
| --- | --- |
| Cc1nn(C)c(C(=O)N2CCc3ccccc32)c1Br | 4.79% |
| CO/N=C/c1ccc(N2CCN(C(=O)c3ccc(Cl)cc3Cl)CC2)c([N+](=O)[O-])c1 | -18.5% |
| COc1ccc(CCN(C)CC(O)COC(c2ccc(F)cc2)c2ccc(F)cc2)cc1OC (stereo not drawn) | -79.9% |
| CC(OC(=O)CCC(=O)c1cccs1)C(=O)NC1CCCCC1C (stereo not drawn) | 0.622% |
| COc1ccccc1Nc1nc(N)nc(CN2CCCCC2)n1 | -4.26% |
| COC(=O)Nc1nc2c(C)cccc2s1 | -4.56% |
| Cc1cccc(N2CCN(Cc3nc(-c4cccc(Cl)c4)oc3C)CC2)n1 | -7.13% |
| COc1cc(CCC(=O)N2CCN(c3ccc([N+](=O)[O-])cc3)CC2)cc(OC)c1OC | -83.6% |
| O=C(N/C(=C/c1cccs1)C(=O)N1CCOCC1)c1cccs1 | 8.07% |
| CCCC(C(=O)NC(C)(C)CC)N(CC1CCCO1)C(=O)CNS(=O)(=O)c1ccc(F)cc1 (stereo not drawn) | -12.1% |
| CCN(CC)C(=O)CSc1nc2c(sc(=S)n2Cc2ccco2)c(=O)n1-c1ccccc1 | 5.26% |
| COc1ccc(CC2(CO)CCN(C(=O)NCc3ccccc3)CC2)cc1 | 10.4% |
| N=c1c2c(-c3ccccc3)c(-c3ccccc3)n(Cc3ccco3)c2ncn1CCO | -52.2% |
| O=C(CCC(=O)c1ccc(F)cc1)OCc1nnc(-c2ccc([N+](=O)[O-])cc2)o1 | 1.72% |
| Cc1ccccc1N(C(=O)Cc1cccs1)C(C(=O)NC1CCCCC1)c1cn(C)nc1C (stereo not drawn) | -0.242% |
| CC(=O)O.NCC(c1ccco1)c1c[nH]c2ccccc12 (stereo not drawn) | 12.2% |
| CSc1ccc(CN(C)CC(=O)NCc2ccc(F)cc2)cc1 | -19.3% |
| O=C(Nc1cccc(NC(=O)c2ccc(Cl)cc2)n1)c1ccc(Cl)cc1 | 14.3% |
| CN(C)CCCN(C(=O)COc1ccccc1)c1nc2c(Cl)cccc2s1.Cl | -45.5% |
| Cc1cc(N2CCN(c3nc4ccccc4s3)CC2)n2ncnc2n1 | -74.9% |
| CC1CCCCN1CCCNC(=O)c1nn(C)c2c1CSc1ccccc1-2 (stereo not drawn) | -23.4% |

| SMILES | hERG current change (%, negative = inhibition) at 1uM |
| --- | --- |
| Cc1ccc(CN2CCC(c3cc(-c4ccc(Cl)cc4)n[nH]3)CC2)cc1 | -78.1% |
| C=CCn1c(SCC(=O)NC2CCCC2)nc2c([nH]c3ccccc32)c1=O | -16.9% |
| Cc1ccc(NC(=O)CCN2CCN(C/C=C/c3ccccc3)CC2)cc1.Cl | -86.3% |
| Cc1ccc(S(=O)(=O)N2CCCC2C(=O)Nc2nc3c(s2)CCCC3)cc1 (stereo not drawn) | 13.2% |
| CCOC(=O)c1c(NC(=S)Nc2ccccc2)sc2c1CCN(CC)C2 | -80.2% |
| CCN1CCN(CCNC(=O)Nc2ccc([N+](=O)[O-])cc2)CC1 | 13.2% |
| CC(C)OCC(O)CN1CCC(Cc2ccccc2)CC1.Cl (stereo not drawn) | -2.15% |
| CC1CN(C(=O)COC(=O)COc2ccc(C#N)cc2)CC(C)O1 (stereo not drawn) | 11.6% |
| Cc1cc(=O)oc2c3c(cc(OCC(=O)NCc4ccco4)c12)OC(C)(C)CC3 | -1.54% |
| COc1ccccc1N1CCN(CCCC(=O)c2ccc(F)cc2)CC1 | -43.2% |
| COc1ccc2c(CN3CC=C(c4ccccc4)CC3)cc(=O)oc2c1 | 13.1% |
| CCN(CC)C(=O)CN1CCC(c2nc3cc(C)c(C)cc3[nH]2)CC1 | 11.1% |
| O=C(COc1ccc(Cl)cc1)N1CCN(Cc2ccc3c(c2)OCO3)CC1 | -6.58% |
| Clc1ccc(C2=C3CCCCn4c(-c5ccccc5)c[n+](c43)C2)cc1.[Br-] | -83.1% |
| COCc1ccc(C(=O)N(C)CC2CCCN(CCc3ccc(Cl)cc3)C2)o1 (stereo not drawn) | -65.1% |
| CCOC(=O)C1CCN(S(=O)(=O)c2cc3c(cc2C)NC(=O)CO3)CC1 | -13.1% |
| CCCn1c(=N)c(C(=O)NCc2ccc3c(c2)OCO3)cc2c(=O)n3cccc(C)c3nc21 | -67.3% |
| Fc1ccc(C(c2nnnn2Cc2cccs2)N2CCN(C3CCCCC3)CC2)cc1 (stereo not drawn) | -46.6% |
